Assay [1] in a line: NCI Yeast Anticancer Drug Screen. Data for the rad50 strain (AID 155).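 Note: 0% = growth of vehicle-only cultures of the same strain.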 Particulars: S. cerevisiae rad50 strain growth inhibition; at 50.0 µM; stronger effect = higher value. The essentials:
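Inhibition values express reduced yeast growth in compound-treated cultures relative to vehicle-treated controls.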

Assay [2] can be described thus: NCI Yeast Anticancer Drug Screen. Data for the mec2-1 strain (AID 157). To be noted: S. cerevisiae mec2-1 strain, at 50.0 µM, stronger effect = higher value. The essentials: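 mec2-1 yeast strain, carrying an alteration in DNA damage repair or cell cycle control, was exposed to compounds; growth inhibition was measured relative to vehicle-treated controls.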
Assay [3] is described as follows: NCI Yeast Anticancer Drug Screen. Data for the sgs1 mgt1 strain (AID 161).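 Note: 0% = growth of cultures given vehicle only.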 Particulars: S. cerevisiae sgs1 mgt1 strain, at 50.0 µM, stronger effect = higher value. The essentials: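 This yeast growth screen uses a strain with defined DNA-repair lesions; compound-treated growth is compared with vehicle-treated growth.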
A short description of assay [4]: NCI Yeast Anticancer Drug Screen. Data for the cln2 rad14 strain (AID 165).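 Note: 0% = growth equal to vehicle treated cultures.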 Particulars: S. cerevisiae cln2 rad14 strain, at 50.0 µM, stronger effect = higher value. The essentials: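 Yeast carrying cln2 and rad14 alterations (cell cycle control and DNA damage repair) were exposed to compounds. Growth inhibition was measured against vehicle-treated controls.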
Assay [5] is described as follows: NCI Yeast Anticancer Drug Screen. Data for the bub3 strain (AID 167). Particulars: S. cerevisiae bub3 mutant strain, at 50.0 µM, stronger effect = higher value. The essentials: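 Steps: expose the mutant yeast strain to compound; grow alongside vehicle-treated cultures; measure growth; express inhibition against the vehicle cultures.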
Assay [6] is described as follows: NCI Yeast Anticancer Drug Screen. Data for the mlh1 rad18 strain (AID 175). Particulars: S. cerevisiae mlh1 rad18 strain growth inhibition; at 50.0 µM; stronger effect = higher value. The essentials:
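Growth inhibition of the yeast strain was measured after compound exposure and expressed relative to vehicle-treated controls. The strain carries defined defects in DNA damage repair.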

This passage reports growth inhibition results from PubChem BioAssay (NCI).

Each structure is given as a SMILES string. Where “and” joins values, the source holds several entries; their conditions need not be identical. Identical values can stand only once. Compounds without any hit were thinned out: in the full panel of roughly 79,000, 15% have a hit. The source holds several records for some structures; these can differ, active in one and inactive in another. Calls of active or inactive are those of the source. Cut-off read from the data, not from the text of the source: active = growth inhibition above about 70%; inactive = the rest.

As for `COc1cc(C(c2c(O)c3ccccc3oc2=O)c2c(O)c3ccccc3oc2=O)cc(OC)c1OC`, the growth inhibition was -2.1% (inactive) in assay [1]; -8.15% (inactive) in assay [2]; -10.2% (inactive) in assay [3]; 0.9% (inactive) in assay [4]; -11.7% (inactive) in assay [5]; -2.85% (inactive) in assay [6].

As to `CC(C)[N+](C)(CCC(C(=O)N(C)C)(c1ccccc1)c1ccccc1)C(C)C`, the growth inhibition in assay [1] is 18.6% (inactive); in assay [2], -1.55% (inactive); in assay [3], 4.7% (inactive); in assay [4], 13.3% (inactive); in assay [5], -16% (inactive); in assay [6], 24.4% (inactive).

Consider `O=C(NCCN1CCOCC1)C1(O)N=C(c2ccccc2)c2ccsc2-n2cccc21` (configuration not stated), for which the growth inhibition in assay [1] is 51.3% (inactive); in assay [2], 30.3% (inactive); in assay [3], 64.2% (inactive); in assay [4], -6.05% (inactive); in assay [5], 27.6% (inactive); in assay [6] it was 36.5% (inactive).

As to `C=CCc1cc(-c2cc(CC=C)c(O)c(CN(CCCl)CCCl)c2)cc(CN(CCCl)CCCl)c1O`, the growth inhibition in assay [1] is 41.5% (inactive); in assay [2], 49.8% (inactive); in assay [3], 47.1% (inactive); in assay [4] it was 43.1% (inactive); in assay [5], 60% (inactive); in assay [6], 44.1% (inactive).

Take `Cc1[nH]cc2c1C(c1ccccc1F)=NCC(=O)N2`: the growth inhibition in assay [1] was 19.7% (inactive); in assay [2] it was -3.5% (inactive); in assay [3], 17.4% (inactive); in assay [4] it was -13.7% (inactive); in assay [5] it was 8.4% (inactive); in assay [6], 0.1% (inactive).

Turning to `N#Cc1cccc([N+](=O)[O-])c1`, the growth inhibition in assay [1] was -17.7% (inactive); in assay [2], 0.3% (inactive); in assay [3], -26.6% (inactive); in assay [4] it was 30.8% (inactive); in assay [5] it was -9.7% (inactive); in assay [6], -18.9% (inactive).

Turning to `Cc1ccc([As]=[As]c2ccc(C)cc2N)c(N)c1` (configuration not stated), the growth inhibition in assay [1] was -12.3% (inactive); in assay [2], -2.8% (inactive); in assay [3], -3.95% (inactive); in assay [4], -9.95% (inactive); in assay [5] it was 9.05% (inactive); in assay [6] it was -9.6% (inactive).

Take `O=NN1CCOCC1`: the growth inhibition in assay [1] was -36.5% (inactive); in assay [2], 11.1% (inactive); in assay [3] it was 14.8% (inactive); in assay [4] it was -15.7% (inactive); in assay [5], -1.6% (inactive); in assay [6], 31.1% (inactive).

Regarding `N=C(N)SCc1ccc(Cl)c(Cl)c1` (tested in a mixture with another compound), the growth inhibition in assay [1] is 13.6% (inactive); in assay [2], 10.8% (inactive); in assay [3], -3.55% (inactive); in assay [4] it was -6.1% (inactive); in assay [5] it was 3.5% (inactive); in assay [6], 10.7% (inactive).

With `O=C1CC23c4ccccc4N4C(=O)CC5OCC=C6CN1C2CC6C5C43` (configuration not stated), the growth inhibition in assay [1] is 4.1% (inactive); in assay [2], -34.5% (inactive); in assay [3], -7.15% (inactive); in assay [4], 7.9% (inactive); in assay [5] it was 12.8% (inactive); in assay [6], 6.8% (inactive).

For the molecule `CCNC(Cc1ccccc1)c1ccco1` (configuration not stated), the growth inhibition in assay [1] is -2.35% (inactive); in assay [2] it was -12.1% (inactive); in assay [3], -15.5% (inactive); in assay [4], 18.8% (inactive); in assay [5] it was -10.2% (inactive); in assay [6] it was 12.5% (inactive).

On to `NC1(P(=O)(O)O)CCCCC1`, for which the growth inhibition in assay [1] was 2.5% (inactive); in assay [2], -3% (inactive); in assay [3], -22.4% (inactive); in assay [4], -52% (inactive); in assay [5] it was -31.6% (inactive); in assay [6], -10.5% (inactive).

As to `Cc1cc(C=C2C(=O)NC(=S)NC2=O)c(C)n1-c1ccccc1`, the growth inhibition in assay [1] was 14.3% (inactive); in assay [2] it was -4.6% (inactive); in assay [3], 17.7% (inactive); in assay [4], -43.3% (inactive); in assay [5], 8.6% (inactive); in assay [6], 5.15% (inactive).

As for `Cc1cc2c(C(C)C)c(O)c(O)c(C=O)c2c(O)c1-c1c(C)cc2c(C(C)C)c(O)c(O)c(C=O)c2c1O`, the growth inhibition in assay [1] was 47.7% (inactive) and 59.2% (inactive); in assay [2], 52.6% (inactive) and 71.2% (active); in assay [3], 41.1% (inactive) and 46.5% (inactive); in assay [4] it was 47.6% (inactive) and 67.5% (inactive); in assay [5] it was 49.1% (inactive) and 43.6% (inactive); in assay [6], 60.2% (inactive) and -27% (inactive).

Regarding `NC(CCCc1ccc(N(CCCl)CCCl)cc1)C(=O)O` (configuration not stated), the growth inhibition in assay [1] is -1.55% (inactive); in assay [2], -3.45% (inactive); in assay [3], 8.75% (inactive); in assay [4], -52.7% (inactive); in assay [5], -6.15% (inactive); in assay [6], -8.3% (inactive).

On to `[Cl][Pt][Cl].[NH-]NC(=O)c1ccncc1`, for which the growth inhibition is 8.65% (inactive) in assay [1]; 5.8% (inactive) in assay [2]; -3.55% (inactive) in assay [3]; -17.1% (inactive) in assay [4]; 2.35% (inactive) in assay [5]; -2% (inactive) in assay [6].

As for `C(=C/[PH+](c1ccccc1)c1ccccc1)/[PH+](c1ccccc1)c1ccccc1.[C-]#[O+].[C-]#[O+].[C-]#[O+].[C-]#[O+].[C-]#[O+].[Mo+2].[Mo+4].[c-]1[c-][c-][cH-][c-]1.[c-]1[c-][c-][cH-][c-]1`, the growth inhibition in assay [1] was 91.6% (active); in assay [2], 93.5% (active); in assay [3] it was 93.5% (active); in assay [4], 92.2% (active); in assay [5] it was 92.9% (active); in assay [6], 91.2% (active).
